# Experimental data from PubChem BioAssay (NCI).
# About 79,000 compounds went through this panel and 15% of them were active in at least one assay; those are over-represented in the sample as a whole. Unmarked numbers belong to inactive results. Active and inactive are the calls of the source. No stated cut-off is given here; in the data, active means growth inhibition above about 70%; inactive means the rest.
# Experiments:
# [1] = NCI Yeast Anticancer Drug Screen. Data for the rad52 strain (AID 147);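 further: 0% = growth of vehicle-treated control cultures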; conditions: S. cerevisiae rad52 mutant growth inhibition, hits give high values
# How it was run: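 Growth of repair-deficient yeast cells was compared between compound-treated and vehicle-treated cultures to give percent inhibition.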
# [2] = NCI Yeast Anticancer Drug Screen. Data for the wt1 strain (AID 149);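 further: 0% = growth of vehicle-treated wt1 cultures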; conditions: S. cerevisiae wt1 strain (SPY 50644) growth inhibition, hits give high values
# How it was run: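 Compounds are added to wt1 yeast cultures. Growth is then measured. Inhibition is expressed relative to vehicle-treated controls.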
# [3] = NCI Yeast Anticancer Drug Screen. Data for the rad50EPP+ strain (AID 151);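 further: 0% = growth of vehicle-treated control cultures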; conditions: S. cerevisiae rad50 mutant strain, hits give high values
# How it was run: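 Measured: growth inhibition of rad50EPP+ yeast. Reference: vehicle-treated controls. Screen uses strains with defined genetic alterations in DNA damage repair or cell cycle control.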
# [4] = NCI Yeast Anticancer Drug Screen. Data for the mgt1 strain (AID 153); conditions: S. cerevisiae mgt1 mutant growth inhibition, hits give high values
# How it was run: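 Compounds were applied to mgt1 mutant yeast, and growth was then compared against vehicle-treated control cultures to give percent inhibition.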
# [5] = NCI Yeast Anticancer Drug Screen. Data for the rad50 strain (AID 155);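 further: 0% = growth of vehicle-only cultures of the same strain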; conditions: S. cerevisiae rad50 strain growth inhibition, hits give high values
# How it was run: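 Inhibition values express reduced yeast growth in compound-treated cultures relative to vehicle-treated controls.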
# [6] = NCI Yeast Anticancer Drug Screen. Data for the mec2-1 strain (AID 157); conditions: S. cerevisiae mec2-1 strain, hits give high values
# How it was run: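 Compounds were applied to mec2-1 yeast cells. Their growth was then compared with that of vehicle-treated cultures to give growth inhibition.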
# [7] = NCI Yeast Anticancer Drug Screen. Data for the rad14 strain (AID 159);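 further: 0% = growth of vehicle-treated control cultures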; conditions: S. cerevisiae rad14 strain growth inhibition, hits give high values
# How it was run: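 A mutant yeast strain defective in DNA damage repair is treated with compound; inhibition of its growth is scored against untreated, vehicle-exposed cultures.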
# [8] = NCI Yeast Anticancer Drug Screen. Data for the sgs1 mgt1 strain (AID 161);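 further: 0% = growth of cultures given vehicle only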; conditions: S. cerevisiae sgs1 mgt1 strain, hits give high values
# How it was run: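 Percent growth inhibition was derived by comparing compound-exposed mutant yeast with vehicle-exposed cultures. The strain carries alterations in DNA damage repair.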
# [9] = NCI Yeast Anticancer Drug Screen. Data for the CLN2oe strain (AID 163);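 further: 0% = growth of vehicle-only control cultures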; conditions: S. cerevisiae CLN2oe strain, hits give high values
# How it was run: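 Cells of an engineered yeast line with disturbed cell-cycle regulation are treated with compound. Inhibition of growth is then calculated relative to the vehicle-treated reference.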
# [10] = NCI Yeast Anticancer Drug Screen. Data for the cln2 rad14 strain (AID 165);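 further: 0% = growth equal to vehicle treated cultures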; conditions: S. cerevisiae cln2 rad14 strain, hits give high values
# How it was run: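 Strain: cln2 rad14 yeast, altered in cell cycle control and DNA damage repair. Read-out: growth inhibition vs vehicle.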
# [11] = NCI Yeast Anticancer Drug Screen. Data for the bub3 strain (AID 167); conditions: S. cerevisiae bub3 mutant strain, hits give high values
# How it was run: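 Steps: expose the mutant yeast strain to compound; grow alongside vehicle-treated cultures; measure growth; express inhibition against the vehicle cultures.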
# [12] = NCI Yeast Anticancer Drug Screen. Data for the wt2 strain (AID 169);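 further: 0% = growth of vehicle-treated yeast cultures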; conditions: S. cerevisiae wt2 strain growth inhibition, hits give high values
# How it was run: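 Growth of compound-treated yeast is measured and expressed as inhibition relative to vehicle-only controls.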
# [13] = NCI Yeast Anticancer Drug Screen. Data for the mlh1 strain (AID 171);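 further: 0% = growth of vehicle-treated control cultures of the same strain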; conditions: S. cerevisiae mlh1 strain growth inhibition, hits give high values
# How it was run: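 Test agents were incubated with yeast bearing a defined DNA damage repair or cell cycle control alteration; values are growth inhibition normalised to vehicle-treated cultures.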
# [14] = NCI Yeast Anticancer Drug Screen. Data for the sgs1 strain (AID 173);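 further: 0% = growth of vehicle-only control cultures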; conditions: S. cerevisiae sgs1 mutant, hits give high values
# How it was run: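 Strain with an altered DNA repair or cell cycle pathway exposed to compound. Growth then measured. Value = inhibition versus vehicle control.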
# [15] = NCI Yeast Anticancer Drug Screen. Data for the mlh1 rad18 strain (AID 175); conditions: S. cerevisiae mlh1 rad18 strain growth inhibition, hits give high values
# How it was run: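 A repair-deficient yeast strain is exposed to test compound, and growth is scored relative to vehicle-treated controls.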
# [16] = NCI Yeast Anticancer Drug Screen. Data for the rad18 strain (AID 177); conditions: S. cerevisiae rad18 mutant growth inhibition, hits give high values
# How it was run: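 DNA-repair-defective yeast; compound treatment; growth inhibition scored against vehicle.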
# [17] = at 5.0 µM (retest, dose inferred, filed as 0.5)
# [18] = at 50.0 µM (retest, dose inferred, filed as 5.0)
smiles,measurement,setting,value
N#CC1=C(N)N(/N=C/c2ccccc2)C(c2ccccc2)C1(C#N)C#N (stereo not drawn),growth inhibition,[1]; at 1.2 µM,15%
same,growth inhibition,[1]; at 3.7 µM,41%
same,growth inhibition,[1]; at 11.0 µM,78% (active)
same,growth inhibition,[1]; at 33.0 µM,90% (active)
same,growth inhibition,[1]; at 100.0 µM,84% (active)
same,growth inhibition,[2]; at 1.2 µM,12%
same,growth inhibition,[2]; at 3.7 µM,12%
same,growth inhibition,[2]; at 11.0 µM,10%
same,growth inhibition,[2]; at 33.0 µM,55%
same,growth inhibition,[2]; at 100.0 µM,58%
same,growth inhibition,[3]; at 1.2 µM,20%
same,growth inhibition,[3]; at 3.7 µM,14%
same,growth inhibition,[3]; at 11.0 µM,8%
same,growth inhibition,[3]; at 33.0 µM,23%
same,growth inhibition,[3]; at 100.0 µM,5%
same,growth inhibition,[4]; at 1.2 µM,8%
same,growth inhibition,[4]; at 3.7 µM,33%
same,growth inhibition,[4]; at 11.0 µM,84% (active)
same,growth inhibition,[4]; at 33.0 µM,96% (active)
same,growth inhibition,[4]; at 100.0 µM,95% (active)
same,growth inhibition,[5]; at 1.2 µM,5%
same,growth inhibition,[5]; at 3.7 µM,17%
same,growth inhibition,[5]; [17],16%
same,growth inhibition,[5]; at 11.0 µM,66%
same,growth inhibition,[5]; at 33.0 µM,90% (active)
same,growth inhibition,[5]; [18],83% (active)
same,growth inhibition,[5]; at 50.0 µM,39.9%
same,growth inhibition,[5]; at 100.0 µM,87% (active)
same,growth inhibition,[6]; at 1.2 µM,9%
same,growth inhibition,[6]; at 3.7 µM,31%
same,growth inhibition,[6]; [17],4%
same,growth inhibition,[6]; at 11.0 µM,72% (active)
same,growth inhibition,[6]; at 33.0 µM,91% (active)
same,growth inhibition,[6]; [18],87% (active)
same,growth inhibition,[6]; at 50.0 µM,58.5%
same,growth inhibition,[6]; at 100.0 µM,87% (active)
same,growth inhibition,[7]; at 1.2 µM,4%
same,growth inhibition,[7]; at 3.7 µM,19%
same,growth inhibition,[7]; at 11.0 µM,45%
same,growth inhibition,[7]; at 33.0 µM,89% (active)
same,growth inhibition,[7]; at 100.0 µM,90% (active)
same,growth inhibition,[8]; [17],5%
same,growth inhibition,[8]; [18],76% (active)
same,growth inhibition,[8]; at 50.0 µM,76.6% (active)
same,growth inhibition,[9]; at 1.2 µM,25%
same,growth inhibition,[9]; at 3.7 µM,40%
same,growth inhibition,[9]; at 11.0 µM,64%
same,growth inhibition,[9]; at 33.0 µM,88% (active)
same,growth inhibition,[9]; at 100.0 µM,93% (active)
same,growth inhibition,[10]; [17],-4%
same,growth inhibition,[10]; [18],46%
same,growth inhibition,[10]; at 50.0 µM,45.7%
same,growth inhibition,[11]; at 1.2 µM,9%
same,growth inhibition,[11]; at 3.7 µM,21%
same,growth inhibition,[11]; [17],13%
same,growth inhibition,[11]; at 11.0 µM,77% (active)
same,growth inhibition,[11]; at 33.0 µM,93% (active)
same,growth inhibition,[11]; [18],88% (active)
same,growth inhibition,[11]; at 50.0 µM,65.7%
same,growth inhibition,[11]; at 100.0 µM,95% (active)
same,growth inhibition,[12]; at 1.2 µM,-9%
same,growth inhibition,[12]; at 3.7 µM,51%
same,growth inhibition,[12]; at 11.0 µM,94% (active)
same,growth inhibition,[12]; at 33.0 µM,86% (active)
same,growth inhibition,[12]; at 100.0 µM,87% (active)
same,growth inhibition,[13]; at 1.2 µM,13%
same,growth inhibition,[13]; at 3.7 µM,27%
same,growth inhibition,[13]; at 11.0 µM,79% (active)
same,growth inhibition,[13]; at 33.0 µM,95% (active)
same,growth inhibition,[13]; at 100.0 µM,93% (active)
same,growth inhibition,[14]; at 1.2 µM,15%
same,growth inhibition,[14]; at 3.7 µM,41%
same,growth inhibition,[14]; at 11.0 µM,80% (active)
same,growth inhibition,[14]; at 33.0 µM,93% (active)
same,growth inhibition,[14]; at 100.0 µM,95% (active)
same,growth inhibition,[15]; [17],14%
same,growth inhibition,[15]; [18],89% (active)
same,growth inhibition,[15]; at 50.0 µM,63.5%
same,growth inhibition,[16]; at 1.2 µM,3%
same,growth inhibition,[16]; at 3.7 µM,22%
same,growth inhibition,[16]; at 11.0 µM,81% (active)
same,growth inhibition,[16]; at 33.0 µM,89% (active)
same,growth inhibition,[16]; at 100.0 µM,89% (active)
